ChEMBL document CHEMBL2218924, “A broad activity screen in support of a chemogenomic map for kinase signalling research and drug discovery” (Biochem J, 2013)

Experiments:
[1] = target: T1, Ephrin type-B receptor 1 (Homo sapiens) (UniProt P54762); settings: at 10 µM
T1 sequence (whole entry): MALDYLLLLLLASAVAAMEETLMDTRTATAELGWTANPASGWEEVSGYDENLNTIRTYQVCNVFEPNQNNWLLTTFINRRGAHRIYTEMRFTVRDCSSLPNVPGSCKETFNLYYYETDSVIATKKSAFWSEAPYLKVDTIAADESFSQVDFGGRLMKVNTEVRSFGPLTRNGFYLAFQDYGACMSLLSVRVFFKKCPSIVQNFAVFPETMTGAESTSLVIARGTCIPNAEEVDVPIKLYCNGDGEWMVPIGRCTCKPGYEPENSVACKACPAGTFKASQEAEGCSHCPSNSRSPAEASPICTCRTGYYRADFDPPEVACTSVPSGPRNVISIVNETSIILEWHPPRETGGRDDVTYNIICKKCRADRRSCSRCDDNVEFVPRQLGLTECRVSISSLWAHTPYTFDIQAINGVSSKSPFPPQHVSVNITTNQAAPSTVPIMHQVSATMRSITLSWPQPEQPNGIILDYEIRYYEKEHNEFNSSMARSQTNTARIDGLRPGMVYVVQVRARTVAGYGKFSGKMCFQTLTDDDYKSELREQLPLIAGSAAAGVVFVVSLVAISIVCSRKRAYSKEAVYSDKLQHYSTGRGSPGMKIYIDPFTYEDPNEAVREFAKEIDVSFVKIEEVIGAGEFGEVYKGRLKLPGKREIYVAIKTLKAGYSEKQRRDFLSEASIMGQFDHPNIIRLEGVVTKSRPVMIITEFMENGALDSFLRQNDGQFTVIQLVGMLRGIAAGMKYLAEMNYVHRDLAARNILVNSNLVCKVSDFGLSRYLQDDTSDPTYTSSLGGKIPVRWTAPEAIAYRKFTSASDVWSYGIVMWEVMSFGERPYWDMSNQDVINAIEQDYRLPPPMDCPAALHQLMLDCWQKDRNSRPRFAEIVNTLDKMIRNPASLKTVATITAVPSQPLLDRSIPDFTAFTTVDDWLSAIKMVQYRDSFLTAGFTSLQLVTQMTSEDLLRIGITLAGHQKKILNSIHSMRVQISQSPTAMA

[2] = target: T2, Ephrin type-B receptor 2 (Homo sapiens) (UniProt P29323); settings: at 1 µM
T2 sequence (whole entry): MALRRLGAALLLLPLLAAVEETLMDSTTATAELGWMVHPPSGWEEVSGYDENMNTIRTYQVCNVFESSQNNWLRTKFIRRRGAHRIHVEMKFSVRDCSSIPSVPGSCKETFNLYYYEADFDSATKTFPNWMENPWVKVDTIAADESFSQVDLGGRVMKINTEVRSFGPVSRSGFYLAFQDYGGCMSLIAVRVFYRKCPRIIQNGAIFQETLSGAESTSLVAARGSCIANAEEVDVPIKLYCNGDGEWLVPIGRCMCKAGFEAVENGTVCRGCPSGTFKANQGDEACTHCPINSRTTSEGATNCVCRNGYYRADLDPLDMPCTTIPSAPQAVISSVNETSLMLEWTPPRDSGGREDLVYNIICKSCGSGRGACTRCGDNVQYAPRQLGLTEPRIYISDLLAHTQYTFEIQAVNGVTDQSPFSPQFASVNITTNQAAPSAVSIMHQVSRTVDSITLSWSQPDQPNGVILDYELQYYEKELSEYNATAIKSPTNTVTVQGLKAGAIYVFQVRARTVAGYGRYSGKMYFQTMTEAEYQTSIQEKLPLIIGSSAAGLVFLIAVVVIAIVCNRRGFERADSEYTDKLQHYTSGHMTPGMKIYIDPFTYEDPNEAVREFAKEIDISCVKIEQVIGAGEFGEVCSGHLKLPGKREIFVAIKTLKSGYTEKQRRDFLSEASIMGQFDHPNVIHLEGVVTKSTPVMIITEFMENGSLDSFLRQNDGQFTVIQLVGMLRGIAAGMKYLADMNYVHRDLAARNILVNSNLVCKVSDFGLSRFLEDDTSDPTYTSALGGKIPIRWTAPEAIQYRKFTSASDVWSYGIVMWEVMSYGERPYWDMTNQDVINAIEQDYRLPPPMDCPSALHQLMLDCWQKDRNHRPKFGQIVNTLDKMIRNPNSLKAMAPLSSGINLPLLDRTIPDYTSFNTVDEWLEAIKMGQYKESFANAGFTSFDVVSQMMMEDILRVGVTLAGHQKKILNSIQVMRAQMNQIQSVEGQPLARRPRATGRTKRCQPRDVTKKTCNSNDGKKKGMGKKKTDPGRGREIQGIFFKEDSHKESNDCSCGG

[3] = target: T2, Ephrin type-B receptor 2 (Homo sapiens); settings: at 10 µM
[4] = target: T3, Ephrin type-B receptor 3 (Homo sapiens) (UniProt P54753); settings: at 1 µM
T3 sequence (whole entry): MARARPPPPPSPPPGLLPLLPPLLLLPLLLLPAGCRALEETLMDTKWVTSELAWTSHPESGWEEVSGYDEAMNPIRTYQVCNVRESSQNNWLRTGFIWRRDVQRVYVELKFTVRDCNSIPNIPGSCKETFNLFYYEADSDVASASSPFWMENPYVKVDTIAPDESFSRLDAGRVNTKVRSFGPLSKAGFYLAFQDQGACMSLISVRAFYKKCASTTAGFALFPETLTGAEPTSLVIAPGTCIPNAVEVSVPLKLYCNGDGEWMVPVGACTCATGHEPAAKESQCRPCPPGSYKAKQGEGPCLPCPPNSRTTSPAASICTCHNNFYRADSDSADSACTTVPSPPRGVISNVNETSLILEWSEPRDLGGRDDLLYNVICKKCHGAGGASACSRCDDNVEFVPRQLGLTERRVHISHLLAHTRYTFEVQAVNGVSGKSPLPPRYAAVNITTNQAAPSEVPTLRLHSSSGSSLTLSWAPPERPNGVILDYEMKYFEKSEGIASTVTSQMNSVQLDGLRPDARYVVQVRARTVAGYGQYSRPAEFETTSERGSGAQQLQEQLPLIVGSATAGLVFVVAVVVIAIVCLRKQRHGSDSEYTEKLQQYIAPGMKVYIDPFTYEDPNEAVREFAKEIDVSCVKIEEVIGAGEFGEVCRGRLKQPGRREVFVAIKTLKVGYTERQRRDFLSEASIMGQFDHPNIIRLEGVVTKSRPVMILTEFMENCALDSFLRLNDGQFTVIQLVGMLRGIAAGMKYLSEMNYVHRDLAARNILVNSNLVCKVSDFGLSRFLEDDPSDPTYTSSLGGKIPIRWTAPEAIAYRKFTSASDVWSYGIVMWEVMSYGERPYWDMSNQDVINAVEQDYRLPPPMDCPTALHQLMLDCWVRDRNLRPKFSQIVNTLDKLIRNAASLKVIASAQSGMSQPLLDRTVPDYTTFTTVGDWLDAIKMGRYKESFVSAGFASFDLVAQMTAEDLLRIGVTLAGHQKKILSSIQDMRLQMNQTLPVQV

[5] = target: T4, Ephrin type-B receptor 4 (Homo sapiens) (UniProt P54760); settings: at 1 µM
T4 sequence (whole entry): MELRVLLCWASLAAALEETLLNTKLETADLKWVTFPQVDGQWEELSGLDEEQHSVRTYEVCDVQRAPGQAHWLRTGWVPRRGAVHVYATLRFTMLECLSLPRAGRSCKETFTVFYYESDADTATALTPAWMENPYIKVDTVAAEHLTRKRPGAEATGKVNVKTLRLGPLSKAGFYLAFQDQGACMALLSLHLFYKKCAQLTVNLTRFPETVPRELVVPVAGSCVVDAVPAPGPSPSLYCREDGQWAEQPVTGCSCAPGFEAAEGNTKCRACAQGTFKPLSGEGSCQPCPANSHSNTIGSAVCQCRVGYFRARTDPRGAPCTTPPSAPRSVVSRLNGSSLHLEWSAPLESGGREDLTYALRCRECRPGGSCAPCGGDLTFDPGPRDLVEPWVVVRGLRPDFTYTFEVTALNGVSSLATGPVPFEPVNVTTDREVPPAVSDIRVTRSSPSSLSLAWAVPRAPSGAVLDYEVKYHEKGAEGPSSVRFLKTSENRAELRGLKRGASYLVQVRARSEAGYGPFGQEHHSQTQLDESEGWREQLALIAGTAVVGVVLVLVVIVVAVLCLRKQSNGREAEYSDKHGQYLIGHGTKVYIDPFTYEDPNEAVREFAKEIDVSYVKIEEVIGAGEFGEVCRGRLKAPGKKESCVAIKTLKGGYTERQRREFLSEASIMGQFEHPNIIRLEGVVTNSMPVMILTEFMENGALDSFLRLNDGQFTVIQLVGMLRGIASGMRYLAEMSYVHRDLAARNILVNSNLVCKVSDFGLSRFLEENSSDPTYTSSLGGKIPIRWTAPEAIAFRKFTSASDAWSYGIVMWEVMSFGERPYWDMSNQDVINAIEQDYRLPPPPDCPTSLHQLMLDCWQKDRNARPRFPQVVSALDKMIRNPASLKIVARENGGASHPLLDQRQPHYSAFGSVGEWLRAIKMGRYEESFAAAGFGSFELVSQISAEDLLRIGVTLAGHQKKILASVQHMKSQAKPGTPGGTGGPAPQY

[6] = target: T4, Ephrin type-B receptor 4 (Homo sapiens); settings: at 10 µM
[7] = target: Receptor tyrosine-protein kinase erbB-4 (Homo sapiens) (UniProt Q15303); settings: at 1 µM
[8] = target: Receptor tyrosine-protein kinase erbB-4 (Homo sapiens) (UniProt Q15303); settings: at 10 µM
[9] = target: Focal adhesion kinase 1 (Homo sapiens) (UniProt Q05397); settings: at 1 µM
[10] = target: Focal adhesion kinase 1 (Homo sapiens) (UniProt Q05397); settings: at 10 µM
[11] = target: Fibroblast growth factor receptor 1 (Homo sapiens) (UniProt P11362); settings: at 1 µM
[12] = target: Fibroblast growth factor receptor 1 (Homo sapiens) (UniProt P11362); settings: at 10 µM
[13] = target: Fibroblast growth factor receptor 2 (Homo sapiens) (UniProt P21802); settings: at 1 µM
[14] = target: Fibroblast growth factor receptor 2 (Homo sapiens) (UniProt P21802); settings: at 10 µM
[15] = target: Fibroblast growth factor receptor 3 (Homo sapiens) (UniProt P22607); settings: at 1 µM
[16] = target: Fibroblast growth factor receptor 3 (Homo sapiens) (UniProt P22607); settings: at 10 µM
[17] = target: Fibroblast growth factor receptor 4 (Homo sapiens) (UniProt P22455); settings: at 1 µM
[18] = target: Fibroblast growth factor receptor 4 (Homo sapiens) (UniProt P22455); settings: at 10 µM
[19] = target: Tyrosine-protein kinase Fer (Homo sapiens) (UniProt P16591); settings: at 1 µM
[20] = target: T3, Ephrin type-B receptor 3 (Homo sapiens); settings: at 10 µM

Chain of Receptor tyrosine-protein kinase erbB-4 (Homo sapiens) (Q15303 whole entry): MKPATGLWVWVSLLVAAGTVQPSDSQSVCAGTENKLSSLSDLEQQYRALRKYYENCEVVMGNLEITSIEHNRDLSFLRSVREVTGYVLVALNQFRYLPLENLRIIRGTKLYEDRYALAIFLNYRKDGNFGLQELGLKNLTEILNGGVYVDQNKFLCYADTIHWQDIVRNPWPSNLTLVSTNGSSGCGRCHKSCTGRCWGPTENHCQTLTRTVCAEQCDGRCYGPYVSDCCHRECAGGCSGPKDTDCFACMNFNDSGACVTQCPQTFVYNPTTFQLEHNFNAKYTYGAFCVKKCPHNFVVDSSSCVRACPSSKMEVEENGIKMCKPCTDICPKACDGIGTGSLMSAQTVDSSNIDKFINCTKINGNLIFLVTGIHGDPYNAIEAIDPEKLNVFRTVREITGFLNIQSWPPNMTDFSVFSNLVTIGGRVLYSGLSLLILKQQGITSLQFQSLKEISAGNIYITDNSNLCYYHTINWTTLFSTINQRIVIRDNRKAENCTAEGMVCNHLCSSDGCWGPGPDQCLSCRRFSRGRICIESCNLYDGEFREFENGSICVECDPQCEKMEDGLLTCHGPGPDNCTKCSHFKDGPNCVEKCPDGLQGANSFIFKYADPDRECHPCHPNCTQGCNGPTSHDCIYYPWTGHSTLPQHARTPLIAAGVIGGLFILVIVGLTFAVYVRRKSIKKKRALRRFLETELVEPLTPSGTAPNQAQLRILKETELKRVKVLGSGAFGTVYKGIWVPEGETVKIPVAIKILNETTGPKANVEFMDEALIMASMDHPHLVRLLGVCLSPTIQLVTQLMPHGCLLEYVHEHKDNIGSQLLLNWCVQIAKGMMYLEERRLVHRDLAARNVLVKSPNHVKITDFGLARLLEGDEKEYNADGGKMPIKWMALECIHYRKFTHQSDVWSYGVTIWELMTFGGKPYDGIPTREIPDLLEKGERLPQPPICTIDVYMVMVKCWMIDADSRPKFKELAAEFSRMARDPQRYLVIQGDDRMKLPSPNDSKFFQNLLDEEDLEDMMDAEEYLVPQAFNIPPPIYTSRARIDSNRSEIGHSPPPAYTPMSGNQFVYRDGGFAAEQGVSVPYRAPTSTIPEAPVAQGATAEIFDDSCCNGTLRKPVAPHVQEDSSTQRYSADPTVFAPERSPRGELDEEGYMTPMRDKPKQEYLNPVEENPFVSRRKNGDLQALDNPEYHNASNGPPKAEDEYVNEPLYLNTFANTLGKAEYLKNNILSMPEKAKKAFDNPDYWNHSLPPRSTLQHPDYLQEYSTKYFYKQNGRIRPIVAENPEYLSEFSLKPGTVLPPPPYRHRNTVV
Chain of Tyrosine-protein kinase Fer (Homo sapiens) (P16591 whole entry, looked up): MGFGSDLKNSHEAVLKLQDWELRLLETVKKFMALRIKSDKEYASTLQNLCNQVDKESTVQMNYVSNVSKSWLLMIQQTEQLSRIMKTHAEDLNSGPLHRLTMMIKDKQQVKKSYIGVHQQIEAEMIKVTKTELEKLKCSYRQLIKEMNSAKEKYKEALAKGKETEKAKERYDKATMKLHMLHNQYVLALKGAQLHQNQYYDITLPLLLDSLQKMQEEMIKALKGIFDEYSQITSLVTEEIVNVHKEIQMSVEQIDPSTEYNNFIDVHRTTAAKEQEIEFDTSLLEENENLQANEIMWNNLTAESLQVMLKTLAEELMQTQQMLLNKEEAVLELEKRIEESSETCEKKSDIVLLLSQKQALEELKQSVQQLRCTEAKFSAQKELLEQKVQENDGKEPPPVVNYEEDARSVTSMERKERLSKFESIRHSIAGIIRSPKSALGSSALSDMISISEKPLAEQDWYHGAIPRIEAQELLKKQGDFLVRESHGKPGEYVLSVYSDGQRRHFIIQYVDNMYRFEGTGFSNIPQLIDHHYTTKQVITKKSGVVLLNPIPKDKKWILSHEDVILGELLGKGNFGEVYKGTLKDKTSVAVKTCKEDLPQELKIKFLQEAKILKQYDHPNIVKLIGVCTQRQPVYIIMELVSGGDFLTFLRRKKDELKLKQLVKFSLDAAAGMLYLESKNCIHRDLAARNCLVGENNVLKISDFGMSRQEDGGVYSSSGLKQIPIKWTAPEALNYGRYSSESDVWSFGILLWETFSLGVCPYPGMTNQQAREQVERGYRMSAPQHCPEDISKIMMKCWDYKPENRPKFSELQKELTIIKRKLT
Chain of Focal adhesion kinase 1 (Homo sapiens) (Q05397 2-1052 limits assumed): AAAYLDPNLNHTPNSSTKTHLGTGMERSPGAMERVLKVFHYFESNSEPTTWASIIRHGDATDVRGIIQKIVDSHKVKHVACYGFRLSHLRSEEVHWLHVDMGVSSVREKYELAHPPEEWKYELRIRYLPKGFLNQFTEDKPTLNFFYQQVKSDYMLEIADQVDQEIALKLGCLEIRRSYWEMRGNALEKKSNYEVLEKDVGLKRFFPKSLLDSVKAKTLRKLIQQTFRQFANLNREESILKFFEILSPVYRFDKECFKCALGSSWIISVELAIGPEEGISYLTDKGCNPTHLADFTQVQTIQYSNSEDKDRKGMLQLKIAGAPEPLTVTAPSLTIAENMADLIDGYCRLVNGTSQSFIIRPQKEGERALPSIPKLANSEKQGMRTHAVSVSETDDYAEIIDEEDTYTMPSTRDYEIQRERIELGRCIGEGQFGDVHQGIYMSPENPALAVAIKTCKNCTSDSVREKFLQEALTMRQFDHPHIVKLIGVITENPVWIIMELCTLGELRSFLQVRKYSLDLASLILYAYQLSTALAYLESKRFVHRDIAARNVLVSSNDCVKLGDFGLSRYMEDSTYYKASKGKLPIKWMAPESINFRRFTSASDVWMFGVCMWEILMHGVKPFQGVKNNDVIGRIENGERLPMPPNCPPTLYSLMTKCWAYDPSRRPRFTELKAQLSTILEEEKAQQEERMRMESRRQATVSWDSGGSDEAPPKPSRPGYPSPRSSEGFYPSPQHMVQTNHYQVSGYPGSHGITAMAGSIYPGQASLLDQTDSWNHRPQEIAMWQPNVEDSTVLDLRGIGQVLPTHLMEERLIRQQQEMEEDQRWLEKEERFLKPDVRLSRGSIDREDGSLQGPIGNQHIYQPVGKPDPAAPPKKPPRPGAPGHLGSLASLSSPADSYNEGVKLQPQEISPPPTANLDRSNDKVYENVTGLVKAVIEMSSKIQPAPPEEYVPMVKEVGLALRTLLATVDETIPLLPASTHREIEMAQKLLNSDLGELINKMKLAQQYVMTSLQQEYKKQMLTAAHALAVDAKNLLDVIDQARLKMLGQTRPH
Chain of Fibroblast growth factor receptor 4 (Homo sapiens) (P22455 22-802 limits assumed): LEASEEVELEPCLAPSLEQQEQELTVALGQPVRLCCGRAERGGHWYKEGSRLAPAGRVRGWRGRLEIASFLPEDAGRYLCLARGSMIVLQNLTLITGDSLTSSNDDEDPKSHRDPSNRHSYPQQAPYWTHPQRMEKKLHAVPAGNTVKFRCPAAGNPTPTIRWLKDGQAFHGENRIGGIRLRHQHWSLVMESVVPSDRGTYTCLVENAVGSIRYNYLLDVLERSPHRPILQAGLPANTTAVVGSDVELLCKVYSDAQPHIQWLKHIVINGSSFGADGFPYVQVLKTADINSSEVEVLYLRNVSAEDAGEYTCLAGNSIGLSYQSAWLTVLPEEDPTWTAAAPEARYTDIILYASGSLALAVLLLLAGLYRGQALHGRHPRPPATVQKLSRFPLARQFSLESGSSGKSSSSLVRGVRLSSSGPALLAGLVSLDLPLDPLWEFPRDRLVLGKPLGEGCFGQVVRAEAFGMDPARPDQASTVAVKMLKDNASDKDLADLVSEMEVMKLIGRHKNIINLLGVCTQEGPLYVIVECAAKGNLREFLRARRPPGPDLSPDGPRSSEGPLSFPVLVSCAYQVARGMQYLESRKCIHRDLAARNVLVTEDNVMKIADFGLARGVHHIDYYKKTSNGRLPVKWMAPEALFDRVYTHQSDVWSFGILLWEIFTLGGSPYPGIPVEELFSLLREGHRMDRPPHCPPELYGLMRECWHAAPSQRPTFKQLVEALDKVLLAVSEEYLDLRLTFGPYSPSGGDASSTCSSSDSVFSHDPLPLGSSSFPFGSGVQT
Chain of Fibroblast growth factor receptor 1 (Homo sapiens) (P11362 22-822 limits assumed): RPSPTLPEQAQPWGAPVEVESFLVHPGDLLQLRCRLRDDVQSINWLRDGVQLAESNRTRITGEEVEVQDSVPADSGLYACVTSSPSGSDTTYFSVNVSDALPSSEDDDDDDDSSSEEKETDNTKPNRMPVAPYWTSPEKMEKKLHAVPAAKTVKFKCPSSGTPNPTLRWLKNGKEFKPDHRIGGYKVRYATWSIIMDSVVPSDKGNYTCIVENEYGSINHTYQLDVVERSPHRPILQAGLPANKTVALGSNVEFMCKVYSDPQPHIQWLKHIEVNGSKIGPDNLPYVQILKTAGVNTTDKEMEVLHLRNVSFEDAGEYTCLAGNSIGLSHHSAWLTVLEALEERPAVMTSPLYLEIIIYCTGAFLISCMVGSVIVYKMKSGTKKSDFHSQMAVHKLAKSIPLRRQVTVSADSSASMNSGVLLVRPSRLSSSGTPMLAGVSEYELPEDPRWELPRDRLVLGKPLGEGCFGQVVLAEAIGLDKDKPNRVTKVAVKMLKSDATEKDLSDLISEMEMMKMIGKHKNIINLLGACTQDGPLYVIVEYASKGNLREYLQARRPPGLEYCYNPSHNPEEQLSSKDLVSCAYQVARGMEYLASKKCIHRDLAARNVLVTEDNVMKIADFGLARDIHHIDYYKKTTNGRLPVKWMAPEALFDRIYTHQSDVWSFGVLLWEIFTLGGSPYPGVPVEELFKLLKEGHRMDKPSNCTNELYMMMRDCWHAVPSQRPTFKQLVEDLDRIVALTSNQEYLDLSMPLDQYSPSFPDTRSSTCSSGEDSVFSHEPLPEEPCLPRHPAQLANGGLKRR

| SMILES | residual activity [1] | residual activity [2] | residual activity [3] | residual activity [4] | residual activity [5] | residual activity [6] | residual activity [7] | residual activity [8] | residual activity [9] | residual activity [10] | residual activity [11] | residual activity [12] | residual activity [13] | residual activity [14] | residual activity [15] | residual activity [16] | residual activity [17] | residual activity [18] | residual activity [19] | residual activity [20] |
| --- | --- | --- | --- | --- | --- | --- | --- | --- | --- | --- | --- | --- | --- | --- | --- | --- | --- | --- | --- | --- |
| Cc1cc(Nc2nc(-c3ccccc3)nc3ccccc23)n[nH]1 | 17% | 100% | 48% | 111% (inactive) | 75% | 20% | 106% | 45% | 36% | 7% | 4% | 2% | 24% | 2% | 34% | 4% | 106% | 72% | 43% |  |
| N#C/C(=C(\N)Sc1ccc(N)cc1)c1ccccc1C(F)(F)F | 95% | 108% | 110% | 105% (inactive) | 93% | 92% | 96% | 104% | 99% | 95% | 112% | 83% | 100% |  | 102% | 93% | 86% | 90% | 88% | 109% |
| c1ccc(-c2n[nH]cc2-c2ccnc3ccccc23)nc1 | 105% |  |  | 102% (inactive) | 109% | 105% | 98% | 98% |  |  | 80% | 72% | 101% | 97% |  |  |  |  |  | 137% |
| Cn1cnc2cc3c(Nc4cccc(Br)c4)ncnc3cc21 | 42% | 77% | 5% | 110% (inactive) | 31% | 4% | 72% | 75% | 82% | 93% | 74% | 43% | 92% | 89% | 102% | 97% | 127% | 96% | 115% | 123% |
| O=C1NC(=O)c2c1c1c3ccccc3[nH]c1c1[nH]c3cc(Br)ccc3c21 | 98% | 106% | 101% | 107% (inactive) | 102% | 93% | 95% | 83% | 98% | 95% | 90% | 57% | 99% | 82% | 104% | 88% | 94% | 90% | 103% | 83% |
| Cc1cccc(-c2[nH]c(C(C)(C)C)nc2-c2ccc3c(c2)OCO3)n1 |  |  |  |  |  |  | 94% | 86% |  | 95% |  |  |  | 95% |  | 129% |  |  |  |  |
| Cc1ccc(S(=O)(=O)/C=C/C#N)cc1 | 92% | 122% | 126% | 118% (inactive) | 97% | 90% | 95% | 90% | 105% | 102% | 91% | 82% | 108% | 89% | 118% | 118% | 115% | 106% | 101% | 111% |
| CC(C)n1cnc2/c(=N/c3cccc(Cl)c3)nc(NCCO)[nH]c21 | 20% | 102% | 35% | 108% (inactive) | 67% | 22% | 94% | 107% | 46% | 11% | 87% | 19% | 101% | 37% | 106% | 59% | 114% | 110% |  |  |
